# Screening data from PubChem BioAssay.
# Rows were chosen to be rich in hits. Some 21% of all compounds tested hit in one or more screens of this group.
# Pf growth 96h = P. falciparum growth inhibition at 96 hours. 320,000 compounds, 6.9% hits. AID 504834. Potency, µM (doses to about 28.7 µM), inactives show at the top dose activity change, negative = inhibition, hits mostly inhibitors. P. falciparum luciferase reporter growth, 96 h; also: potency is read from the fitted curve at half-maximal effect; % is scaled to controls: 0 for no effect and ±100 for the full control effect
#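 P. falciparum expressing integrated firefly luciferase grown in erythrocytes (2% hematocrit, 0.05% parasitemia final) with compounds for 96 hours at 37 C, 5% CO2. Growth inhibition read as loss of luminescence after adding luciferase detection reagent.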
# CHX counter = counter-screen hit for Shiga toxin inhibitors, cycloheximide; 300,000 compounds, 12% hits; AID 2314; max response, %; cell reporter, cycloheximide protein synthesis inhibition counterscreen; in the data active = max response mostly above about 13%, no sharp cut-off; inactive = mostly below about 14%; also: read at 38.3 µM for the half of the compounds with a filed dose; 0% is about no effect
# Pf growth 48h = inhibits P. falciparum growth in the first generation, 48 h; P. falciparum luciferase growth in erythrocytes, 48 h; Potency, µM (titrated, usually from 28.7 µM), inactives show at the highest dose activity change, negative = inhibition, usual class: inhibitors; 310,000 compounds, 5.9% hits; also: potency is read from the fitted curve at half-maximal effect; % is scaled to controls: 0 for no effect and ±100 for the full control effect
#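 Firefly luciferase activity from engineered P. falciparum reports growth; inhibitors lower the luminescent signal. Cultures contained 2% hematocrit erythrocytes at 0.1% final parasitemia.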
# Shiga toxin inh = inhibitors of Shiga toxin in Vero cells | inhibition, % at 38.7 µM | Vero cells, Shiga toxin protein synthesis inhibition reporter | 290,000 compounds, 9.2% hits | AID 2315; in the data active = inhibition mostly above about 28%, no sharp cut-off; inactive = mostly below about 43%; also: 0% is about no effect
# Sm TGR inh = blocks Schistosoma mansoni thioredoxin glutathione reductase; 360,000 compounds, 3% hits; Q962Y6; purified TGR, DTNB reduction, TNB absorbance 405 nm; Potency, µM (top dose mostly 114 µM), without a hit: at the top dose activity change, negative = inhibition, usual class: inhibitors; also: potency is read from the fitted curve at half-maximal effect; % is scaled to controls: 0 for no effect and ±100 for the full control effect; nearly all actives have a fitted effect of over 60% in size
#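 First, TGR (20 nM dispensed) and NADPH were mixed with compound. Second, a 15 min room-temperature incubation followed. Third, further NADPH and then DTNB were added to start the reaction. Finally, TNB absorbance was monitored kinetically.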
# NS1 inh = blocks influenza NS1 protein function; Potency, µM (top dose mostly 46.1 µM), without a hit: at the highest dose activity, positive = more growth; 270,000 compounds, 0.4% hits; calls by dose curve; also: potency is read from the fitted curve at half-maximal effect; actives are rising curves; nearly all actives have a fitted effect of over 50% in size
#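 A cell-based growth assay was used: compounds that relieve NS1-induced slow growth of budding yeast raise OD600. Assay medium was yeast nitrogen base with ammonium sulphate and -URA supplement, pH 6.0, with 2% galactose.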
# An asterisk follows results filed as active; ? = inconclusive; . = no result given; + = active, no number; [ ] = remark or other dose. Unless noted, calls follow the shape of the dose curve; as a rule, active = well fitted curve in the direction sought with a large enough effect; inconclusive = small, poorly fitted or top-dose-only effect, or another doubt; inactive = no such curve, though single readings can be large; an effect the other way counts as inactive or inconclusive.
SMILES,Pf growth 96h,CHX counter,Pf growth 48h,Shiga toxin inh,Sm TGR inh,NS1 inh
OC(COCc1ccc(Cl)cc1)CN1CC=C(c2ccccc2)CC1 (stereo unspecified),3.29µM*,-3.7,9.28µM*,-9.7,-15.8%,-45.8%
Cc1noc(Cn2c(=O)c3cc4c(cc3n(CC(=O)Nc3ccc(C(C)C)cc3)c2=O)OCO4)n1,.,.,.,.,-8.3%,.
Cc1ccc(N2C(=O)C(Cl)=C(N3CCCCCC3)C2=O)c(C)c1,-23.2%,-1.7,1.6%[0.00184 µM],-6.6,16.7%,-7.9%
COc1ccc(CCNC(=O)c2cc(-c3ccco3)on2)cc1OC,-0.2%,25.7,-19.2%,65.4,-0.6%,.
COc1ccc(C2=NOC(Cn3c(Cc4ccc(Cl)cc4)nc4c3c(=O)n(C)c(=O)n4C)C2)cc1 (stereo unspecified),13.1µM*,-1.8,-8.6%,3.9,1.5%,-62.8%
CCOC(=O)c1ccc(Nc2cnc3ccccc3n2)cc1,47.7%,46.6*,75.8%,77.9*,5.7%,-3.1%
CCN1CCN(CCC(=O)Nc2cccc(C)c2)CC1,-2.8%,-0.6,4.6%,-7.1,-1.7%,-8.4%
COc1ccc(OC)c(NC(=O)CN(Cc2ccccc2)S(C)(=O)=O)c1,?,-1.7,9.0%,21.3,1.7%,0.0%
COc1ccccc1-n1cnc2cc(C(=O)NC3CCCC3)ccc21,?,2.3,?,19.4*,-7.5%,-2.0%
COc1ccccc1N1C(=O)CC(N2CCN(c3ccc([N+](=O)[O-])cc3)CC2)C1=O (stereo unspecified),37.1%,-0.2,-2.1%,-4.7,39.8µM*,-21.3%
O=C(Nc1ccccc1)c1cccc(S(=O)(=O)NC2CCCC2)c1,11.7µM*,2.5,13.1%,10.8,-1.7%,2.2%
COc1ccc(OCC(=O)NC2CCCN(Cc3ccc(Cl)cc3)C2)cc1 (stereo unspecified),?,-3.1,13.1µM*,-4.1,1.6%,-5.2%
O=S(=O)(NC1CCCCC1Nc1ccc(Cl)cc1)c1ccccc1 (stereo unspecified),5.4%,-3.9,-7.3%,-10.7,-9.9%,-15.5%
O=C(c1ccc(C(F)(F)F)cc1)C1CCCN(C(=O)CCc2ccncc2)C1 (stereo unspecified),?,9.2,?,21.7,2.9%,2.6%
CN1CCC2(CCN3CCc4c(oc5ccccc45)C3C2)N(C)C1=O (stereo unspecified),.,.,.,.,.,-6.9%
COc1ccc(C(=O)N2CCN(Cc3ccc4c(c3)OCO4)CC2)cc1OC,9.28µM*,1.1,-3.6%,7.1,11.3%,6.7%
O=C(NCc1nnc(SCC(=O)N2CCN(c3ccccc3)CC2)o1)c1ccc(F)cc1,-13.5%,1.7,-6.6%,10.8,-2.3%,13.5%
CC1=C(C(=O)Nc2ccccc2)C(c2ccc[nH]2)n2ncnc2N1 (stereo unspecified),5.8%,.,8.9%,.,28.2µM*,.
O=C(Nc1c(-c2ccccc2)nc2ccccn12)c1ccc(Br)cc1,.,.,.,.,-1.2%,.
Nc1cc(-c2nc3ncccc3o2)ccc1Cl,-6.4%,59.0*,106.2%,60.3*,0.9%,2.3%
COc1cc(C(=O)Nc2ccc(NC(=O)c3ccco3)nc2)cc(OC)c1OC,.,-3.1,?,-11.9,?,-5.3%
C/C(=N\NC(=S)NC(C)C)c1ccccc1,-55.3%,5.2,?,11.6,0.398µM*,-9.7%
CCOC(=O)Cc1ccc(NC(=O)Nc2cccc(OCc3cc(=O)n4cc(C)ccc4n3)c2)cc1,.,.,.,.,5.2%,.
O=[N+]([O-])c1ccc(Oc2ccc(F)cc2)c2ccncc12,.,-5.0,9.28µM*,-32.9,6.1%,-116.5%
C/C(=N\NC(=S)Nc1ccccc1C)c1ccc(O)cc1,?,12.6*,0.0%,42.6,8.3%,-0.4%
SMILES,Pf growth 96h,CHX counter,Pf growth 48h,Shiga toxin inh,Sm TGR inh,NS1 inh
COc1ccc(NC2CCCN(C(=O)CCc3cccc(Cl)c3)C2)cc1 (stereo unspecified),-12.1%,6.4,8.2%,1.4,-27.0%,-1.3%
Cc1noc(C)c1C1(O)CCCCCCCCCCC1,?,-1.0,-24.0%,-5.0,6.8%,3.2%
CC(=O)c1cccc(S(=O)(=O)NC2CCCCCC2)c1,-9.9%,0.9,23.4%,-8.3,-22.5%,3.6%
COc1ccc(NC(=O)c2cc(-c3ccccc3O)n[nH]2)cc1Cl,2.08µM*,12.1,2.62µM*,51.3*,-0.3%,6.6%
Cc1csc2nc(COc3ccccc3NC(=O)c3ccccc3Cl)cc(=O)n12,.,.,.,.,0.2%,.
CCn1c(COc2cccc3cccnc23)nnc1SC(F)F,6.4%,-0.6,6.4%,-14.8,5.0%,2.4%
Cc1cccc(Cn2c(C)c(CNC3CCCCC3)c(C(=O)O)c2C)c1,.,.,.,.,-0.1%,.
COCCNC(=O)c1cccc(S(=O)(=O)N2CC3(C)CC2CC(C)(C)C3)c1 (stereo unspecified),?,.,-7.3%,.,79.4µM*,.
COc1cccc(C(=O)C2CCCN(Cc3cccc(C)n3)C2)c1 (stereo unspecified),?,1.0,2.94µM*,23.3,9.0%,1.1%
COc1cc(C=O)c(Br)cc1OCc1ccc(C)cc1,128.5%,46.6*,58.2%,87.4*,5.6%,-0.3%
Cc1ccc(C(=O)NNC(=O)c2cc(C)nc3ccccc23)cc1,-12.0%,.,-6.8%,.,-3.0%,.
Cc1ccsc1CN1CCN(c2ccccn2)CC1,?,3.6,-6.9%,-1.4,-25.1%,1.5%
O=C(c1ccco1)c1nnn(Cc2ccccc2)c1-c1ccccc1,-12.6%,10.8,-23.6%,20.8,31.6µM*,-10.2%
CC(=O)N1N=C(c2cccnc2)OC1c1ccc(C(C)C)cc1 (stereo unspecified),82.2%,12.3,19.4%,17.6,.,-1.7%
COc1ccc(CC(=O)Nc2cccc(C(C)=O)c2)cc1S(=O)(=O)N1CCOCC1,-19.3%,.,-12.6%,.,2.3%,.
O=C(c1ccccc1)N1CCN(Cc2ccc3c(c2)OCO3)CC1,13.0%,-1.9,29.7%,0.6,12.8%,-4.4%
O=C(c1ccc(Cl)cc1)C1CCCN(Cc2ccc3nonc3c2)C1 (stereo unspecified),10.4µM*,0.8,-0.4%,20.7,10.0%,-6.0%
O=C(NN=C1CCCCCC1)c1cc2ccccc2cc1O,4.7%,7.6,?,17.7,9.2%,7.5%
C/C(=N\Nc1ccccc1Cl)c1ccc(-n2ccnc2)cc1,?,31.4*,?,99.7*,.,-6.8%
CN(CCc1ccccn1)C(=O)Nc1ccc(C(C)(C)C)cc1,35.3%,20.0*,3.3%,25.8,-0.5%,-4.2%
COc1cc(OC)cc(-c2nc(-c3cccc(C)c3)no2)c1,.,.,.,.,0.3%,.
